Results on one sequence are retold here after article PMC7862700, “An all-to-all approach to the identification of sequence-specific readers for epigenetic DNA modifications on cytosine”.

Common to all, as to test: DAPPL (digital affinity profiling via proximity ligation, sequencing); 10 mM Tris-HCl pH 7.5, 50 mM NaCl, 1 mM DTT, 4% glycerol, room temperature, 30 min; GST-TFs on glutathione beads, 16-mer random dsDNA library, 0.1% formaldehyde crosslink after washing; high values mean tight binding
In one assay the target is T1, FLI1 (Homo sapiens, UniProt Q01543 1-452).
T1 sequence: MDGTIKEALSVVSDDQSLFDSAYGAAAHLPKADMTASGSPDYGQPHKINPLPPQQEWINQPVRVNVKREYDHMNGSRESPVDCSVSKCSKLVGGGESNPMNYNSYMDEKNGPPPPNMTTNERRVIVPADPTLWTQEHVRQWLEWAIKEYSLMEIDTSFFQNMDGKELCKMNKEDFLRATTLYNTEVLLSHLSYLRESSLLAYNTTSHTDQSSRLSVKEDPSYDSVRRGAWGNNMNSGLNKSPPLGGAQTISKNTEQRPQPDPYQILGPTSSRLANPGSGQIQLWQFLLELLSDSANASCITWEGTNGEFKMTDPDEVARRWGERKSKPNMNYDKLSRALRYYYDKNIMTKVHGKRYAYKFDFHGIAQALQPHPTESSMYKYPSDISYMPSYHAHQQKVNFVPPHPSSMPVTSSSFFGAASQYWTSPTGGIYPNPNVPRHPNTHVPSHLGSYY
The note with it: protein: recombinant; tags: N-terminal GST; dsDNA, one strand shown. The gist of the method: (§1)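 Human transcription factors were made in yeast as GST fusions, captured on glutathione beads and barcoded with DNA. With a tag-only sample included, the pool was incubated with 200 nmole of a random double-stranded 16-mer DNA library in Tris/NaCl/DTT/glycerol buffer at room temperature for 30 min, then crosslinked with 0.1% formaldehyde after washing, ligated by proximity, amplified and sequenced. For binding signal, each hexamer's read frequency for a factor is divided by its frequency for the tag-only sample.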

In the next assay the target is T2, ELK1 (Homo sapiens, UniProt P19419 1-428).
T2 sequence: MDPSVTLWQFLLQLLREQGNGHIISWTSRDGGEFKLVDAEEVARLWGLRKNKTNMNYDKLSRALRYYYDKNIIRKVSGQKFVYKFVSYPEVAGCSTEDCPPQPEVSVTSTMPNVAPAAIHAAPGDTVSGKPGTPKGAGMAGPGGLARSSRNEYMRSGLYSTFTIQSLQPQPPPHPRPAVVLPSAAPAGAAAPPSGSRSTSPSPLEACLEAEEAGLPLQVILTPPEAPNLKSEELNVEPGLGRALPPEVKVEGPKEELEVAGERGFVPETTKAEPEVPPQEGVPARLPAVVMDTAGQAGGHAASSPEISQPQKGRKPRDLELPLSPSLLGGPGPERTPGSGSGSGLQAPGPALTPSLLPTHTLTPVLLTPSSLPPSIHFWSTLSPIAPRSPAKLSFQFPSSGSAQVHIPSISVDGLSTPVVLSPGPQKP
Particulars: protein: recombinant; tags: N-terminal GST; dsDNA, one strand shown. The gist of the method: as §1

Another assay concerns the target T3, GABPA (Homo sapiens, UniProt Q06546 1-454).
T3 sequence: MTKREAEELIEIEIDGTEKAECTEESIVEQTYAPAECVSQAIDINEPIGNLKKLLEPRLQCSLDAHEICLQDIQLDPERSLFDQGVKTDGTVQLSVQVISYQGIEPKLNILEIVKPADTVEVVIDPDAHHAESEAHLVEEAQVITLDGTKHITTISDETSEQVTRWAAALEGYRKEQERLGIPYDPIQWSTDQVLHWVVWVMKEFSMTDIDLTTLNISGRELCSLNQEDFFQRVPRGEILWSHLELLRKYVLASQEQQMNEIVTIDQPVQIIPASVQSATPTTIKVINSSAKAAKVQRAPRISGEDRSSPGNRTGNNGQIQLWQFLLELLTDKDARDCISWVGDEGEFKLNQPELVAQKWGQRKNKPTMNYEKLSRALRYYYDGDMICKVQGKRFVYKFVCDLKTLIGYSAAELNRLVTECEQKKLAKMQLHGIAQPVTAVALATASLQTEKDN
The note with it: protein: recombinant; tags: N-terminal GST; dsDNA, one strand shown. In outline:
as §1

The next assay addresses T4, ERG (Homo sapiens, UniProt P11308 1-479).
T4 sequence: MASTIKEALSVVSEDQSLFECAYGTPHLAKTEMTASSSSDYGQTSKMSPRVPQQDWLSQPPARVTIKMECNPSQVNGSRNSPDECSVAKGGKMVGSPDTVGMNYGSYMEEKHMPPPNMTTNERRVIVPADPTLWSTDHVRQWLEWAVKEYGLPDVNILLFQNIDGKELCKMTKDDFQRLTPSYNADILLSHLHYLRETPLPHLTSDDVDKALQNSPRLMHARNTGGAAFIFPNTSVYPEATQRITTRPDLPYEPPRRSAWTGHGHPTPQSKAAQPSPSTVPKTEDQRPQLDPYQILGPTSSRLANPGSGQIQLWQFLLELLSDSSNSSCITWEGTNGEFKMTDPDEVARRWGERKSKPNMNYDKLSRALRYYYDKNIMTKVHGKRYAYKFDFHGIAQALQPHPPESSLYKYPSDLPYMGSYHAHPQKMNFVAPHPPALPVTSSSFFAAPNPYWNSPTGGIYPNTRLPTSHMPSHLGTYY
The note with it: protein: recombinant; tags: N-terminal GST; dsDNA, one strand shown. The gist of the method:
as §1

Another assay has as its target ELF1 (Homo sapiens, UniProt P32519 1-619). The note with it: protein: recombinant; tags: N-terminal GST; dsDNA, one strand shown. In outline: as §1
In the next assay the target is T5, EHF (Homo sapiens, UniProt Q9NZC4 1-300).
T5 sequence: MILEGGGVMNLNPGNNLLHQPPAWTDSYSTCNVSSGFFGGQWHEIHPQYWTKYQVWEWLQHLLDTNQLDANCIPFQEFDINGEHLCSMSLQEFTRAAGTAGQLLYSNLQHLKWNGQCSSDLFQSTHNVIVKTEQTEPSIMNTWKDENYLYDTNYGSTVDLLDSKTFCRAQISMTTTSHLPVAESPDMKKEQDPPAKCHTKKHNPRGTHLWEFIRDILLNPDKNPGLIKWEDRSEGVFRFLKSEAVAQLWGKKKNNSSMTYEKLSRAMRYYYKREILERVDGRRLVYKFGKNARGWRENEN
Particulars: protein: recombinant; tags: N-terminal GST; dsDNA, one strand shown. The gist of the method: as §1

The target of the next assay is SPI1 (Homo sapiens, UniProt P17947 1-270). Particulars: protein: recombinant; tags: N-terminal GST; dsDNA, one strand shown. In outline: as §1
In the next assay the target is SPIB (Homo sapiens, UniProt Q01892 1-262). Particulars: protein: recombinant; tags: N-terminal GST; dsDNA, one strand shown. The gist of the method:
as §1

For a further assay, the target named is T6, ELK3 (Homo sapiens, UniProt P41970 1-407).
T6 sequence: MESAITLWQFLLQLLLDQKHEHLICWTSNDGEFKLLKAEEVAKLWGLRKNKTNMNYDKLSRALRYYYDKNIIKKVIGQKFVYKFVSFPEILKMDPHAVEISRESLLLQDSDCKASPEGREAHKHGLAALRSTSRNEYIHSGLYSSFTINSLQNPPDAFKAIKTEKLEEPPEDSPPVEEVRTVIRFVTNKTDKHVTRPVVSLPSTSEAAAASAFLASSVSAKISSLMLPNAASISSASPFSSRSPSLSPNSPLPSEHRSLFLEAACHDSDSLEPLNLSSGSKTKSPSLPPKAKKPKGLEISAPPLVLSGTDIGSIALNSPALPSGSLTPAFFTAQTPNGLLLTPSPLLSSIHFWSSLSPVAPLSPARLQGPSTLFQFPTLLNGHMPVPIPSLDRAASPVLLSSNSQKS
Particulars: protein: recombinant; tags: N-terminal GST; dsDNA, one strand shown. In outline:
as §1

Another assay concerns the target T7, FEV (Homo sapiens, UniProt Q99581 1-238).
T7 sequence: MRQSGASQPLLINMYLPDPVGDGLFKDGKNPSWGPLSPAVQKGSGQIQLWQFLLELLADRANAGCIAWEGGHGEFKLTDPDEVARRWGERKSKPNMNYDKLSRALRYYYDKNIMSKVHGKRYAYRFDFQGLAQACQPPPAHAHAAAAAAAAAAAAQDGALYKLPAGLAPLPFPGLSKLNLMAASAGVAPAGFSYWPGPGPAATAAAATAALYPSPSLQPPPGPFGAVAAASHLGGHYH
The note with it: protein: recombinant; tags: N-terminal GST; dsDNA, one strand shown. The gist of the method:
as §1

Another assay concerns the target ETV5 (Homo sapiens, UniProt P41161 1-510). The note with it: protein: recombinant; tags: N-terminal GST; dsDNA, one strand shown. In outline: as §1
The target in another assay is HSF1 (Homo sapiens, UniProt Q00613 1-529). Particulars: protein: recombinant; tags: N-terminal GST; chain copies: 3; dsDNA, one strand shown. In outline:
as §1

The target in the next assay is T8, SPIC (Homo sapiens, UniProt Q8N5J4 1-248).
T8 sequence: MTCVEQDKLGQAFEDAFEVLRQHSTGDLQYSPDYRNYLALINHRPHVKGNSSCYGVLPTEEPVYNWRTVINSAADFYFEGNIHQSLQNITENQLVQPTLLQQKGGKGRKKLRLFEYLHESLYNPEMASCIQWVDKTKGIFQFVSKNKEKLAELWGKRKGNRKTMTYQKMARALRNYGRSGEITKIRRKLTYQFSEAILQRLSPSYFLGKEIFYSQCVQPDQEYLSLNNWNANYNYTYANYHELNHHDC
Particulars: protein: recombinant; tags: N-terminal GST; dsDNA, one strand shown. The gist of the method: as §1

For a further assay, the target named is ELF4 (Homo sapiens, UniProt Q99607 1-663). Particulars: protein: recombinant; tags: N-terminal GST; dsDNA, one strand shown. In outline:
as §1

A further assay concerns the target T9, ELK4 (Homo sapiens, UniProt P28324-2 1-405).
T9 sequence: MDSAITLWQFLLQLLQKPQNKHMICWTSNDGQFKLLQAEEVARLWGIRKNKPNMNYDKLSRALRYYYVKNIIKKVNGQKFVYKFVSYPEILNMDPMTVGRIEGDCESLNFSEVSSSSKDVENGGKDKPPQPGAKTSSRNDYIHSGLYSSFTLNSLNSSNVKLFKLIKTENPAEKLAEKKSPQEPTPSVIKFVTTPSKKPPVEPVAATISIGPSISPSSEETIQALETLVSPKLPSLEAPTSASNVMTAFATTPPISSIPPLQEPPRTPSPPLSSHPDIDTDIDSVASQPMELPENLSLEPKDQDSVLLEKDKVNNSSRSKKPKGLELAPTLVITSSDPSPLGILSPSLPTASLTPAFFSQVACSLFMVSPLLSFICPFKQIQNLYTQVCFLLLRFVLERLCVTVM
Particulars: protein: recombinant; tags: N-terminal GST; dsDNA, one strand shown. The gist of the method:
as §1

In the next assay the target is T10, ETV2 (Homo sapiens, UniProt O00321 1-342).
T10 sequence: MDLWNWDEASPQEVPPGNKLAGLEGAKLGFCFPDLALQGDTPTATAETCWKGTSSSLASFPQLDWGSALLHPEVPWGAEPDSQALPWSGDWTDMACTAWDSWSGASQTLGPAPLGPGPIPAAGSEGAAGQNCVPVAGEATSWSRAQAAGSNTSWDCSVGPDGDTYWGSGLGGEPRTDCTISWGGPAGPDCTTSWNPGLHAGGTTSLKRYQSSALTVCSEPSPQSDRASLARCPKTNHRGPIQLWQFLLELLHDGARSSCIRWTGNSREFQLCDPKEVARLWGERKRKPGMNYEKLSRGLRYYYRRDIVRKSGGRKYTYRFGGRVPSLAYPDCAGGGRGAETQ
The note with it: protein: recombinant; tags: N-terminal GST; dsDNA, one strand shown. In outline:
as §1

Another assay addresses T11, ELF3 (Homo sapiens, UniProt P78545 1-371).
T11 sequence: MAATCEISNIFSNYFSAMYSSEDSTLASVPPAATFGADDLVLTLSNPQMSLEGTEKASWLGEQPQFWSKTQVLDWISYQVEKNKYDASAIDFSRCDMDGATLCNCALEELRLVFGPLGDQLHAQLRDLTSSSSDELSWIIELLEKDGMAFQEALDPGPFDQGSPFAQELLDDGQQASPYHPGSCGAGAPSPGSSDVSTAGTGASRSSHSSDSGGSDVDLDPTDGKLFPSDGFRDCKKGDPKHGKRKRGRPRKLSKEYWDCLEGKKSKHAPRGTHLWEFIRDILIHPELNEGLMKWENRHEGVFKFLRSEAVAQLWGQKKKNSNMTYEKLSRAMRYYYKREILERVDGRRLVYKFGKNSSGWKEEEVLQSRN
Particulars: protein: recombinant; tags: N-terminal GST; dsDNA, one strand shown. The gist of the method:
as §1

The target in another assay is CRX (Homo sapiens, UniProt O43186 1-299). The note with it: protein: recombinant; tags: N-terminal GST; dsDNA, one strand shown. In outline: as §1
Chain of CRX (O43186 whole entry): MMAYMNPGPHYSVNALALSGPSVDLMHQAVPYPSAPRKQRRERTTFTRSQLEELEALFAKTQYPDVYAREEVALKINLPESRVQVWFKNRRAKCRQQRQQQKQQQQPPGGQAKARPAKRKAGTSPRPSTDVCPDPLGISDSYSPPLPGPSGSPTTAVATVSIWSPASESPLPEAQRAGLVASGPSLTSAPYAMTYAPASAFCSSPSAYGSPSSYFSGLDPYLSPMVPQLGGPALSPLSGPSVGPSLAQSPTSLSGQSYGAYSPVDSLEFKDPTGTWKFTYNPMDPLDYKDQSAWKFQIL
The target of a further assay is ETV1 (Homo sapiens, UniProt P50549 1-477). The note with it: protein: recombinant; tags: N-terminal GST; dsDNA, one strand shown. In outline: as §1
Chain of ETV1 (P50549 whole entry): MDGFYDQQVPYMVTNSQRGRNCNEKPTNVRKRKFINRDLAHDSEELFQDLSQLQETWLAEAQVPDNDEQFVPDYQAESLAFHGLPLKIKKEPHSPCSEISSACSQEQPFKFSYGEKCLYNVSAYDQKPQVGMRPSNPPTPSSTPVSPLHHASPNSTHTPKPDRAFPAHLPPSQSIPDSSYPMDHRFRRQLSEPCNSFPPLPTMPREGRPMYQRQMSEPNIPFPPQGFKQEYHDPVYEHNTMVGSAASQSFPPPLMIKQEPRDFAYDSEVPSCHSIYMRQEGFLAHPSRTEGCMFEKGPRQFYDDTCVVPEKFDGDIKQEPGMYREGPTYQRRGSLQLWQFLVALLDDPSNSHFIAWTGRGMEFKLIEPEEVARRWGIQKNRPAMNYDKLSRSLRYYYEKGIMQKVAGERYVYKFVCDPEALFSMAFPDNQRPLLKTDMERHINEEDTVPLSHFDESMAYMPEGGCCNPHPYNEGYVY

Chain of ELF4 (Q99607 whole entry): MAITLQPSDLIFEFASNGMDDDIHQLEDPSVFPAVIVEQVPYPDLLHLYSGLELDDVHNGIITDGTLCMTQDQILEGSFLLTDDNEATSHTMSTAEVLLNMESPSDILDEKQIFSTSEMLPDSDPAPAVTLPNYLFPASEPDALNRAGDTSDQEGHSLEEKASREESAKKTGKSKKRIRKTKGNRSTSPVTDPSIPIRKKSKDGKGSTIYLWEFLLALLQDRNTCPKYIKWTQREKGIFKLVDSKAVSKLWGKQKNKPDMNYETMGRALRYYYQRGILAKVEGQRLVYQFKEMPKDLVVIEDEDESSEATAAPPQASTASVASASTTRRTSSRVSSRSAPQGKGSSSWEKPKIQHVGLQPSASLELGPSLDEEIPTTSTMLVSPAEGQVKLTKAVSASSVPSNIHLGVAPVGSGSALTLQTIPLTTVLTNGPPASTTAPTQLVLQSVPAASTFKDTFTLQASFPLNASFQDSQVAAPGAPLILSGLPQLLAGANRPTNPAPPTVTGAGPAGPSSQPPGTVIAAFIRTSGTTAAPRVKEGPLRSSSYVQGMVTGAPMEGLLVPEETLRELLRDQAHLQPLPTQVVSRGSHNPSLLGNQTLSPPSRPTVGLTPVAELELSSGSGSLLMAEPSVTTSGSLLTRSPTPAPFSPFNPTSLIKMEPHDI
Chain of ETV5 (P41161 whole entry): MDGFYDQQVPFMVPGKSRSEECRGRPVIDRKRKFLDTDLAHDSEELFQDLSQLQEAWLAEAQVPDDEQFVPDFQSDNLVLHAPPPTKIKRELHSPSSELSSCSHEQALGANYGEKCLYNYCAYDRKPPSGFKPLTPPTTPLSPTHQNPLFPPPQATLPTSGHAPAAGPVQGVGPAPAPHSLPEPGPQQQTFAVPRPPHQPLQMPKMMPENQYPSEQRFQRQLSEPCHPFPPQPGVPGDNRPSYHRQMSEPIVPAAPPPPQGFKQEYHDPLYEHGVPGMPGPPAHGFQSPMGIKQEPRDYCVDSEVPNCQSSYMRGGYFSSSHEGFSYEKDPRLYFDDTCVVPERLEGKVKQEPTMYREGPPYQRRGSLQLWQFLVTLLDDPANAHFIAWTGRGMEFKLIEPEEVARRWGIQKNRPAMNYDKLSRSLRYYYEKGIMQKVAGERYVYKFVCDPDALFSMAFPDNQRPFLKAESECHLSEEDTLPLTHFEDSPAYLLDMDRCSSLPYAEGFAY
Chain of SPIB (Q01892 whole entry): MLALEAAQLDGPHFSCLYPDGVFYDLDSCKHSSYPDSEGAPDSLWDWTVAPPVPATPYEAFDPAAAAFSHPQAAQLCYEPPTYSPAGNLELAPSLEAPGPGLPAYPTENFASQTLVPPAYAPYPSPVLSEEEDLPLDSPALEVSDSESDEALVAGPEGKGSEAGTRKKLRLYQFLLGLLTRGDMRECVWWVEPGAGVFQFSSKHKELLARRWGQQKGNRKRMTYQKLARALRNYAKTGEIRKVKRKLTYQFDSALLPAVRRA
Chain of HSF1 (Q00613 whole entry): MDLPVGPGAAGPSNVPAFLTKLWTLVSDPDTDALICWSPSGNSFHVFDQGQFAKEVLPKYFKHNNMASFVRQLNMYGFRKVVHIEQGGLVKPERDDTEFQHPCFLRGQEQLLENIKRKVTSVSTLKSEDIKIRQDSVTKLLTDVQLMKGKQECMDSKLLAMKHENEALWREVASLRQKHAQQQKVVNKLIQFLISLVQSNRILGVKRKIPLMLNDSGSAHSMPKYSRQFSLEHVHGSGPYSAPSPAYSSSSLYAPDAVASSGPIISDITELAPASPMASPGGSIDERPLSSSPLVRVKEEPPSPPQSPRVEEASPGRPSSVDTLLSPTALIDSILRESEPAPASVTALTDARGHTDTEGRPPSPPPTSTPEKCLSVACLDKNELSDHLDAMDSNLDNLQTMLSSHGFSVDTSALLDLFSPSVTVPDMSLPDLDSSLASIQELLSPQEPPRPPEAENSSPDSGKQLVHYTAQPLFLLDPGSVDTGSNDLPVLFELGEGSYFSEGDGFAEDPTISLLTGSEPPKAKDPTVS
Chain of ELF1 (P32519 whole entry): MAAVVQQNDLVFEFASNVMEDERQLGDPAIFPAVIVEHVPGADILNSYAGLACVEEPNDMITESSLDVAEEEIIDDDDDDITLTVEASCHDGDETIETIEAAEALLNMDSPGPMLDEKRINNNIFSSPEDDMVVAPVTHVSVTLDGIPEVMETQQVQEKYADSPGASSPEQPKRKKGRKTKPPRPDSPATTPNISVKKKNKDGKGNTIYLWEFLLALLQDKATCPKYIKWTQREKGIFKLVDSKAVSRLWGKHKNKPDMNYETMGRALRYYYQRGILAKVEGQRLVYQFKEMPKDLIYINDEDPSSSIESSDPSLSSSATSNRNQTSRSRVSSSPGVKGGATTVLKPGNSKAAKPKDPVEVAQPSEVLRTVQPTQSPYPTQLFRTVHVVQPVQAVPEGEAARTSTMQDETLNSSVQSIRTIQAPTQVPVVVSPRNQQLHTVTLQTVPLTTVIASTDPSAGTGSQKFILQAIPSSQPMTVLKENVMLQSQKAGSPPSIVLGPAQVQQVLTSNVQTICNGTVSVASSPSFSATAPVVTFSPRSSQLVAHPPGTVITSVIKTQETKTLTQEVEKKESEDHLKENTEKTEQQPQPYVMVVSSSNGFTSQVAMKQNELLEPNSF

TCCATC: the binding signal with FLI1 was 1.28 fold enrichment (6-mer frequency, TF over GST control); in the assay with ELK1, 1.28 fold enrichment (6-mer frequency, TF over GST control); in the assay with GABPA, 1.15 fold enrichment (6-mer frequency, TF over GST control); with ERG, 1.17 fold enrichment (6-mer frequency, TF over GST control); with ELF1 it was 1.29 fold enrichment (6-mer frequency, TF over GST control); in the assay with EHF, 1.2 fold enrichment (6-mer frequency, TF over GST control). Further, the binding signal with SPI1 is 1.19 fold enrichment (6-mer frequency, TF over GST control); with SPIB, 1.16 fold enrichment (6-mer frequency, TF over GST control); in the assay with ELK3, 1.28 fold enrichment (6-mer frequency, TF over GST control); with FEV, 1.21 fold enrichment (6-mer frequency, TF over GST control); with ETV5, 1.22 fold enrichment (6-mer frequency, TF over GST control); in the assay with HSF1 it was 1.16 fold enrichment (6-mer frequency, TF over GST control). The binding signal was 1.06 fold enrichment (6-mer frequency, TF over GST control) with SPIC; 1.13 fold enrichment (6-mer frequency, TF over GST control) with ELF4; 1.26 fold enrichment (6-mer frequency, TF over GST control) with ELK4; 1.32 fold enrichment (6-mer frequency, TF over GST control) with ETV2; 1.11 fold enrichment (6-mer frequency, TF over GST control) with ELF3; 1.15 fold enrichment (6-mer frequency, TF over GST control) with CRX. Besides, in the assay with ETV1, the binding signal is 1.17 fold enrichment (6-mer frequency, TF over GST control).
